In ChEMBL document CHEMBL2218924, “A broad activity screen in support of a chemogenomic map for kinase signalling research and drug discovery” (Biochem J, 2013):

biological target: Platelet-derived growth factor receptor beta (Homo sapiens) (UniProt P09619); conditions: at 1 µM
Sequence (P09619 whole entry): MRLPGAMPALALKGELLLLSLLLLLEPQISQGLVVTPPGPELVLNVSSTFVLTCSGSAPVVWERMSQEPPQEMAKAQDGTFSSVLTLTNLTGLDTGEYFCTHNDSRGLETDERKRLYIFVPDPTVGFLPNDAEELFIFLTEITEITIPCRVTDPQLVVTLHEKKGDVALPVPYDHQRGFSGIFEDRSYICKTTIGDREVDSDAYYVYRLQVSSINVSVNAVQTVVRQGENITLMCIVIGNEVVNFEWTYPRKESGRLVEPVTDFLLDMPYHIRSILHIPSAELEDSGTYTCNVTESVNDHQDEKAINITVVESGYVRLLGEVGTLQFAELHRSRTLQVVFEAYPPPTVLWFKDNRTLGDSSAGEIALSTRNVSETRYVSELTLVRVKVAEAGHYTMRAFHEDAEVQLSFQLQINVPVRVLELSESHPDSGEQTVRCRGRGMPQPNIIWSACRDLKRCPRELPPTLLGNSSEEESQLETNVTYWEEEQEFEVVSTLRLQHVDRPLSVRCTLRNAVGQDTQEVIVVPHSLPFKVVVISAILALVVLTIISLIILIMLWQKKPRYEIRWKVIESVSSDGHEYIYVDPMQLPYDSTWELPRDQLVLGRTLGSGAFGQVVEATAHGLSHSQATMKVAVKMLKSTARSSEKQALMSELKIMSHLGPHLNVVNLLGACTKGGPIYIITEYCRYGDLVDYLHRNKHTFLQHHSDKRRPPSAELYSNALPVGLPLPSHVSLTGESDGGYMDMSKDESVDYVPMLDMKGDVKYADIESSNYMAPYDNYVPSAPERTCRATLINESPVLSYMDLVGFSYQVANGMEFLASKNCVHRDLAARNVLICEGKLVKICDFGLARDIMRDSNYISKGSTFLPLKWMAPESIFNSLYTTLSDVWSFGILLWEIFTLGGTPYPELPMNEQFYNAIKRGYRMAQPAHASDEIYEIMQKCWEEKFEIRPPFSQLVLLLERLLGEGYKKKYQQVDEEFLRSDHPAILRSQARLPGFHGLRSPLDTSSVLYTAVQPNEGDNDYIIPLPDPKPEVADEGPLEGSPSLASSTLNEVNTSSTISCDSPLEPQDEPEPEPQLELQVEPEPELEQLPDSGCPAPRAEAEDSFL

Compound | residual activity
N#CC(C#N)=C(N)/C(C#N)=C/c1ccc(O)cc1 | 99%
Ic1cccc(CSc2nnc(-c3ccncc3)o2)c1 | 99%
Cc1ccc(NC2=CC(=O)c3sc(C)nc3C2=O)cc1 | 93%
CCOc1cc2ncnc(Nc3cccc(Br)c3)c2cc1OCC | 89%
COc1cccc(-c2cc(=O)c3ccccc3o2)c1N | 114%
CN(C)CCCn1cc(C2=C(c3c[nH]c4ccccc34)C(=O)NC2=O)c2ccccc21 | 106%
O=Nc1c(-c2c(O)[nH]c3ccccc23)[nH]c2ccccc12 | 84%
COc1cc2ncc(-c3ccccc3)nc2cc1OC | 97%
COc1ccc(C(=O)Nc2sc3c(c2C(N)=O)CCCC3)cc1OC | 89%
C[C@@H](N)[C@H]1CC[C@H](C(=O)Nc2ccncc2)CC1 | 107%
Cn1cc(/C=C2\C(=O)Nc3ccc(S(N)(=O)=O)cc32)c2ccccc21 | 98%
O=c1c2ccccc2[nH]c(=S)n1CCN1CCC(=C(c2ccc(F)cc2)c2ccc(F)cc2)CC1 | 106%
NC(=O)c1ccc2[nH]c(-c3ccc(Oc4ccc(Cl)cc4)cc3)nc2c1 | 107%

biological target: Platelet-derived growth factor receptor beta (Homo sapiens) (UniProt P09619); conditions: at 10 µM

Compound | residual activity
CO[C@H]1C[C@@H]2CC[C@@H](C)[C@@](O)(O2)C(=O)C(=O)N2CCCC[C@H]2C(=O)O[C@H]([C@H](C)C[C@@H]2CC[C@@H](O)[C@H](OC)C2)CC(=O)[C@H](C)/C=C(\C)[C@@H](O)[C@@H](OC)C(=O)[C@H](C)C[C@H](C)/C=C/C=C/C=C/1C | 114%
Cc1cc(Nc2nc(-c3ccccc3)nc3ccccc23)n[nH]1 | 28%
c1ccc(-c2n[nH]cc2-c2ccnc3ccccc23)nc1 | 109%
O=C(O)c1ccc2c3c1cccc3c(=O)n1c3ccccc3nc21 | 108%
O=c1cc(-c2cccc3c2Sc2ccccc2S3)oc(N2CCOCC2)c1 | 92%
CO[C@@H]1[C@H](N(C)C(=O)c2ccccc2)C[C@H]2O[C@]1(C)n1c3ccccc3c3c4c(c5c6ccccc6n2c5c31)C(=O)NC4 | 25%
Oc1ccc(-c2nc(-c3ccc(F)cc3)c(-c3ccncc3)[nH]2)cc1 | 97%
COc1ccc(S(=O)(=O)N(CCO)c2ccccc2CN(C)C/C=C/c2ccc(Cl)cc2)cc1 | 104%
Cc1cc2ncc(-c3ccccc3)nc2cc1C | 96%
Cc1cncc2cccc(S(=O)(=O)N3CCCN(C(=O)CN)C[C@H]3C)c12 | 96%
CC(=O)c1ccc(N2CCOCC2)cc1O | 105%
O=C1NC(=O)/C(=C/c2ccc3c(c2)OC(F)(F)O3)S1 | 116%
CCN(CC)C(=O)c1ccc(Nc2nc(OCC3CCCCC3)c3nc[nH]c3n2)cc1 | 14%
Cn1nc2c3c(cccc31)C(=O)c1ccccc1-2 | 88%
O=C1Nc2ccccc2/C1=C1/Nc2ccccc2/C1=N\OCCC(O)CO (centres undefined) | 24%
O=[N+]([O-])c1ccc(-c2nc(-c3ccc(F)cc3)c(-c3ccncc3)[nH]2)cc1 | 111%
Ic1cccc(CSc2nnc(-c3ccncc3)o2)c1 | 97%
Cc1ccc(NC2=CC(=O)c3sc(C)nc3C2=O)cc1 | 92%
CCOc1cc2ncnc(Nc3cccc(Br)c3)c2cc1OCC | 91%
COc1cc2ncnc(Nc3ccc(NC(=O)c4ccccc4)cc3)c2cc1OC | 102%
COc1cccc(-c2cc(=O)c3ccccc3o2)c1N | 108%
CN(C)CCCn1cc(C2=C(c3c[nH]c4ccccc34)C(=O)NC2=O)c2ccccc21 | 65%
O=Nc1c(-c2c(O)[nH]c3ccccc23)[nH]c2ccccc12 | 26%
COc1cc2ncc(-c3ccccc3)nc2cc1OC | 73%
COc1ccc(C(=O)Nc2sc3c(c2C(N)=O)CCCC3)cc1OC | 97%
C[C@@H](N)[C@H]1CC[C@H](C(=O)Nc2ccncc2)CC1 | 106%
Cn1cc(/C=C2\C(=O)Nc3ccc(S(N)(=O)=O)cc32)c2ccccc21 | 51%
O=c1c2ccccc2[nH]c(=S)n1CCN1CCC(=C(c2ccc(F)cc2)c2ccc(F)cc2)CC1 | 85%
NC(=O)c1ccc2[nH]c(-c3ccc(Oc4ccc(Cl)cc4)cc3)nc2c1 | 128%

biological target: T1, 3-phosphoinositide-dependent protein kinase 1 (Homo sapiens) (UniProt O15530); conditions: at 1 µM
T1 sequence (whole entry): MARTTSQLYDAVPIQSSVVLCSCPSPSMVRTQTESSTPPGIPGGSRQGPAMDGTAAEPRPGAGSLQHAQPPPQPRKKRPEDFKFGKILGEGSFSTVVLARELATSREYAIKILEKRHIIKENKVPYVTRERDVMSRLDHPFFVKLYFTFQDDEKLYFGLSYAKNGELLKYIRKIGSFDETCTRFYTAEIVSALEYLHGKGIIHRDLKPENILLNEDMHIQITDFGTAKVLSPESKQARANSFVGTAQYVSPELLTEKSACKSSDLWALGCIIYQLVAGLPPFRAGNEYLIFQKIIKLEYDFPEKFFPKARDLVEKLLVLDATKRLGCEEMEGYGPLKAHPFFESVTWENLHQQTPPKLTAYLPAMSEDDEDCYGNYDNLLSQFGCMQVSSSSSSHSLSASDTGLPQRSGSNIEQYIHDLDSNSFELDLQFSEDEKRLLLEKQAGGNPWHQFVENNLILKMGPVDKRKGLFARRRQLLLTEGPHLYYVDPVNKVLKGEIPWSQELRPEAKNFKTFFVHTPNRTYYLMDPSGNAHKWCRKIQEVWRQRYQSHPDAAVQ

Compound | residual activity
CO[C@H]1C[C@@H]2CC[C@@H](C)[C@@](O)(O2)C(=O)C(=O)N2CCCC[C@H]2C(=O)O[C@H]([C@H](C)C[C@@H]2CC[C@@H](O)[C@H](OC)C2)CC(=O)[C@H](C)/C=C(\C)[C@@H](O)[C@@H](OC)C(=O)[C@H](C)C[C@H](C)/C=C/C=C/C=C/1C | 117%
N#CCCc1ccc2c(c1)-c1[nH]c3ccc([N+](=O)[O-])cc3c1CC(=O)N2 | 17%
Cc1cc(Nc2nc(-c3ccccc3)nc3ccccc23)n[nH]1 | 94%
c1ccc(-c2n[nH]cc2-c2ccnc3ccccc23)nc1 | 104%
O=C(O)c1ccc2c3c1cccc3c(=O)n1c3ccccc3nc21 | 108%
O=c1cc(-c2cccc3c2Sc2ccccc2S3)oc(N2CCOCC2)c1 | 99%
CO[C@@H]1[C@H](N(C)C(=O)c2ccccc2)C[C@H]2O[C@]1(C)n1c3ccccc3c3c4c(c5c6ccccc6n2c5c31)C(=O)NC4 | 2%
Oc1ccc(-c2nc(-c3ccc(F)cc3)c(-c3ccncc3)[nH]2)cc1 | 108%
COc1ccc(S(=O)(=O)N(CCO)c2ccccc2CN(C)C/C=C/c2ccc(Cl)cc2)cc1 | 119%
O=C1NC(=O)/C(=C/c2ccc3c(c2)OC(F)(F)O3)S1 | 108%
CCN(CC)C(=O)c1ccc(Nc2nc(OCC3CCCCC3)c3nc[nH]c3n2)cc1 | 20%
Cn1nc2c3c(cccc31)C(=O)c1ccccc1-2 | 95%
O=C1Nc2ccccc2/C1=C1/Nc2ccccc2/C1=N\OCCC(O)CO (centres undefined) | 29%
O=[N+]([O-])c1ccc(-c2nc(-c3ccc(F)cc3)c(-c3ccncc3)[nH]2)cc1 | 117%
Ic1cccc(CSc2nnc(-c3ccncc3)o2)c1 | 56%
Cc1ccc(NC2=CC(=O)c3sc(C)nc3C2=O)cc1 | 99%
CCOc1cc2ncnc(Nc3cccc(Br)c3)c2cc1OCC | 104%
COc1cccc(-c2cc(=O)c3ccccc3o2)c1N | 114%
CN(C)CCCn1cc(C2=C(c3c[nH]c4ccccc34)C(=O)NC2=O)c2ccccc21 | 63%
O=Nc1c(-c2c(O)[nH]c3ccccc23)[nH]c2ccccc12 | 53%
COc1ccc(C(=O)Nc2sc3c(c2C(N)=O)CCCC3)cc1OC | 95%
C[C@@H](N)[C@H]1CC[C@H](C(=O)Nc2ccncc2)CC1 | 95%
Cn1cc(/C=C2\C(=O)Nc3ccc(S(N)(=O)=O)cc32)c2ccccc21 | 76%
O=c1c2ccccc2[nH]c(=S)n1CCN1CCC(=C(c2ccc(F)cc2)c2ccc(F)cc2)CC1 | 116%
c1ccc2c(-c3ccncc3)c[nH]c2c1 | 111%
COc1cc2ncnc(N3CCN(C(=O)Nc4ccc(Oc5ccccc5)cc4)CC3)c2cc1OC | 106%
NC(=O)c1ccc2[nH]c(-c3ccc(Oc4ccc(Cl)cc4)cc3)nc2c1 | 105%
